# Laboratory results as given in PubChem BioAssay (Tox21).
# Several values for one entry are separate records, joined by “and”; a condition that tells them apart may be missing. Identical values can stand only once. Inconclusive results are not listed. Where a call stands in place of a potency, no number is given. More than one record can exist for a structure, and the calls need not agree. Activity calls are given as the source filed them. Unless noted, calls come from the whole dose curve; as a rule, active = well fitted curve in the direction sought with a large enough effect in the repeat runs; inconclusive = weak or mixed curves; inactive = no such curve, though single readings can be large; an effect the other way counts as inactive or inconclusive.
# Experiments:
# [1] = target: Aryl hydrocarbon receptor (Homo sapiens) (UniProt P35869); assay: qHTS assay to identify small molecule that activate the aryl hydrocarbon receptor (AhR) signaling pathway (AID 743085); note: nearly all actives have a fitted effect of over 15% in size;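 for activation: HG2L7.5c1 human HepG2 liver cells with stably integrated DRE-driven firefly reporter; series mostly up to about 70 µM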
# Sequence of Aryl hydrocarbon receptor (Homo sapiens) (P35869 whole entry, looked up): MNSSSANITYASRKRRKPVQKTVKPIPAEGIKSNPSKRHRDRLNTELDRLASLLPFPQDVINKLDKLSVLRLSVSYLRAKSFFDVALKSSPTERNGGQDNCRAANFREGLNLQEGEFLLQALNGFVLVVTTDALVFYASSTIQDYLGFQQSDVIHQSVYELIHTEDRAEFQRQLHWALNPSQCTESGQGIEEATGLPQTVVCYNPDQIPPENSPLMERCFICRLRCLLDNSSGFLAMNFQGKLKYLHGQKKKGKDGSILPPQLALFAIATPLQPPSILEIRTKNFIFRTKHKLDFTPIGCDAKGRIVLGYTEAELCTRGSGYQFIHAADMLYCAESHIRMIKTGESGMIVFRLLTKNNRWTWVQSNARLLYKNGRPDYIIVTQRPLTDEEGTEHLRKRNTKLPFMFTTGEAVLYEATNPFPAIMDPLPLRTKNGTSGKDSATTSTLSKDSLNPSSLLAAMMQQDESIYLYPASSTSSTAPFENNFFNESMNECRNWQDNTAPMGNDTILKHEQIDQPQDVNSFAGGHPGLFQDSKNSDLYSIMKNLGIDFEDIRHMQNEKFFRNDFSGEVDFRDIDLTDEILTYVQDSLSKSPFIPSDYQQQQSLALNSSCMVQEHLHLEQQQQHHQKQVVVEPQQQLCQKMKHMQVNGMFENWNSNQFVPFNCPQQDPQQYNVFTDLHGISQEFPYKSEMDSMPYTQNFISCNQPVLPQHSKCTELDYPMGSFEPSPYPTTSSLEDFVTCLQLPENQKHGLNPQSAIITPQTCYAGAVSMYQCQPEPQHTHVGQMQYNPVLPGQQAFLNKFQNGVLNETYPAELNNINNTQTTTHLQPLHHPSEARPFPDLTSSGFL
# Outline: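 Reporter assay in engineered HepG2 line HG2L7.5c1, whose plasmid carries twenty dioxin responsive elements upstream of firefly luciferase. Treatment lasted 24 h at 37C; ONE-Glo luminescence gauged induction.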
# [2] = qHTS assay to identify small molecule that activate the aryl hydrocarbon receptor (AhR) signaling pathway - cell viability counter screen (AID 743086); note: nearly all actives have a fitted effect of over 45% in size
# Outline: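 HepG2-AhR-luc (HG2L7.5c1) cells, 4000/well, were preincubated 5 h at 37C, exposed to compound in qHTS format for 24 hr at 37C, then given CellTiter-Fluor for 30 min; viability was read as fluorescence in the reporter wells.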
# [3] = target: Peroxisome proliferator-activated receptor gamma (Homo sapiens) (UniProt P37231); assay: qHTS assay to identify small molecule agonists of the peroxisome proliferator-activated receptor gamma (PPARg) signaling pathway (AID 743094; active = well fitted activation curve with a large enough effect in the signal ratio in the repeat runs, not every such curve was filed as active; the % refers to the signal ratio)
# Sequence of Peroxisome proliferator-activated receptor gamma (Homo sapiens) (P37231 whole entry, looked up): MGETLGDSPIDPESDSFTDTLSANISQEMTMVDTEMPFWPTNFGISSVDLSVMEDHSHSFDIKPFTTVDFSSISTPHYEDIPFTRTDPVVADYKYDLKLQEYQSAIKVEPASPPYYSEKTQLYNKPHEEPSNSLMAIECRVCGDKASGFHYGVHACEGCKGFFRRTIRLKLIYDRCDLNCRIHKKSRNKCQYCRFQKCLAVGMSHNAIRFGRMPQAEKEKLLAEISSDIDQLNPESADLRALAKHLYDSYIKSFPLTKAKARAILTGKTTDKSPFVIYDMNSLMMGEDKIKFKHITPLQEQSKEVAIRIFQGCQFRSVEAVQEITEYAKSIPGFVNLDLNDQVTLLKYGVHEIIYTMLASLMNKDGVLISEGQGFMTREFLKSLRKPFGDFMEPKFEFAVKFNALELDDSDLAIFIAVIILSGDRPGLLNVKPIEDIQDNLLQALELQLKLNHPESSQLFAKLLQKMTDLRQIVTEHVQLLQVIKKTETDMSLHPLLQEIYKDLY
# Outline: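 Fluorescence-based beta-lactamase readout in HEK293H PPARg UAS-bla cells after 17 h compound exposure (37C) and 1 h B/G FRET substrate incubation at room temperature.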
# [4] = target: Peroxisome proliferator-activated receptor gamma (Homo sapiens) (UniProt P37231); assay: qHTS assay to identify small molecule antagonists of the peroxisome proliferator-activated receptor gamma (PPARg) signaling pathway (AID 743191; calls by dose curve; note: nearly all actives have a fitted effect of over 30% in size)
# Outline: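 GeneBLAzer PPARg UAS-bla HEK293H cells carrying a UAS-driven beta-lactamase reporter were plated at 3000 cells/well, preincubated 5 h at 37C, then given compound for 17 h at 37C; LiveBLAzer B/G FRET substrate was read after 1 h at room temperature.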
# [5] = qHTS assay to identify small molecule antagonists of the peroxisome proliferator-activated receptor gamma (PPARg) signaling pathway - cell viability counter screen (AID 743194); conditions: Potency: co-treated with 50 nM rosiglitazone unless noted; note: nearly all actives have a fitted effect of over 55% in size
# Outline: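 PPARg-UAS-bla HEK293H cells were plated, rested 5 h at 37 C, then treated with compounds plus rosiglitazone (50 nM final) for 17 h at 37 C; viability was then read by CellTiter-Glo luminescence after 30 min at room temperature.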
# [6] = qHTS assay for small molecule agonists of the antioxidant response element (ARE) signaling pathway - cell viability counter screen (AID 743203; calls by dose curve; note: nearly all actives have a fitted effect of over 55% in size)
# Outline: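 Parallel cytotoxicity read-out for the ARE-bla screen: HepG2 reporter cells, 16 hrs with compounds, then CellTiter-Glo luminescence.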
# [7] = qHTS assay for small molecule agonists of the antioxidant response element (ARE) signaling pathway (AID 743202; active = well fitted activation curve with a large enough effect in the signal ratio in the repeat runs, not every such curve was filed as active; the % refers to the signal ratio)
# Outline: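 Steps: seed ARE-bla HepG2 cells (2,000/well); incubate 5 h at 37 C; add compounds by pin tool; incubate 16 h at 37 C; add FRET substrate; read fluorescence after 2 h at RT.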
# [8] = qHTS assay for small molecule activators of the heat shock response signaling pathway - cell viability counter screen (AID 743209); note: nearly all actives have a fitted effect of over 50% in size
# Outline: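 To flag cytotoxic compounds, HSE-bla HeLa cells plated at 1500 cells/well were dosed for 5 h at 37 C, followed by the reporter FRET read and then CellTiter-Glo, with luminescence recorded 30 min after reagent addition.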
# [9] = qHTS assay for small molecule activators of the heat shock response signaling pathway (AID 743210; active = well fitted activation curve with a large enough effect in the signal ratio in the repeat runs, with a control signal flat, not every such curve was filed as active; the % refers to the signal ratio;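 for activation: HeLa cells with beta-lactamase reporter driven by heat shock elements; series mostly up to about 63 µM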)
# Outline: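 Activation of heat shock element-controlled beta-lactamase expression is measured in HeLa cells by LiveBLAzer FRET fluorescence, with compound exposure lasting 5 h at 37 C and substrate loading 2.5 h at room temperature.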
# [10] = qHTS assay to identify small molecule agonists of the peroxisome proliferator-activated receptor delta (PPARd) signaling pathway - cell viability counter screen (AID 743211); note: nearly all actives have a fitted effect of over 55% in size
# Outline: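 Multiplexed format: after the 2 h room-temperature LiveBLAzer B/G FRET step, CellTiter-Glo was added to the same wells. Luminescence after 30 min gave cell viability; compound exposure was 17 h at 37C.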
# Potency is the fitted concentration of half-maximal effect.
Compound,Potency [1],Potency [2],Potency [3],Potency [4],Potency [5],Potency [6],Potency [7],Potency [8],Potency [9],Potency [10]
O=c1[nH]c2ccccc2n1C1CCN(CCCC(c2ccc(F)cc2)c2ccc(F)cc2)CC1,inactive,inactive,inactive,34.7 µM (active),24.5 µM [setting not given] (active),24.3 µM (active) and 33.5 µM (active),–,–,–,–
CC(=O)O[C@H]1CC[C@@]2(C)C(=CC[C@@H]3[C@@H]2CC[C@]2(C)C(=O)CC[C@@H]32)C1,inactive,inactive,inactive,–,inactive,inactive,48.6 µM (active),–,–,–
CNC(C)Cc1ccc2c(c1)OCO2 (stereo not given),inactive,inactive,inactive,inactive,inactive,inactive,inactive,–,–,–
CCOCn1c(-c2ccc(Cl)cc2)c(C#N)c(Br)c1C(F)(F)F,inactive,–,–,–,–,–,–,–,–,–
Cc1cc(SCc2sc(-c3ccc(C(F)(F)F)c(F)c3)nc2C)ccc1OCC(=O)O,inactive,inactive,2.45 µM (active),–,49 µM (active),–,–,–,–,–
CC(=O)Nc1ccc2c(c1)Cc1ccccc1-2,55.3 µM (active),inactive,inactive,inactive,–,inactive,27.7 µM (active),inactive,inactive,inactive
CC(C)CCCCCCCOP(=O)(Oc1ccccc1)Oc1ccccc1,inactive,inactive,inactive,–,inactive,inactive,–,inactive,inactive,–
CCCCCCCCCCCCCN1CC(C)OC(C)C1 (stereo not given),inactive,inactive,inactive,–,inactive,inactive,–,inactive,inactive,–
Fc1cccc(Cl)c1CCl,inactive,inactive,inactive,inactive,inactive,inactive,–,inactive,inactive,inactive
CN(C)CCc1c[nH]c2ccc(O)cc12,inactive,inactive,inactive,inactive,–,inactive,–,–,59.7 µM (active),–
c1ccc2c(c1)[nH]c1cnccc12,54.5 µM (active),inactive,inactive,inactive,–,inactive,–,–,–,inactive
COc1ccc(OC)c(CC(C)N)c1 (stereo not given),inactive,inactive,inactive,inactive,inactive,inactive,inactive,inactive,inactive,inactive
CC(C)N1C(=O)N(c2ccccc2)CSC1=NC(C)(C)C,inactive,inactive,–,–,–,–,–,–,–,–
Clc1ccc(C(c2ccc(Cl)cc2)C(Cl)(Cl)Cl)cc1,inactive,inactive,inactive,inactive,–,48.9 µM (active) and inactive,–,55.3 µM (active) and 54.9 µM (active) and inactive,inactive,49.3 µM (active) and 38.9 µM (active)
Clc1ccc(C(Cl)(Cl)Cl)c(Cl)c1,inactive,inactive,inactive,inactive,inactive,inactive,–,inactive,inactive,–
CC1CCC(C(C)C)C(OC(=O)c2ccccc2N)C1 (stereo not given),inactive,inactive,inactive,–,–,inactive,–,–,–,–
CC(=O)C(Cl)(Cl)Cl,inactive,23.5 µM (active),inactive,–,–,0.743 µM (active),–,inactive,–,–
CC(C)[C@H](C(=O)OC(C#N)c1cccc(Oc2ccccc2)c1)c1ccc(OC(F)F)cc1 (stereo not given in full),inactive,inactive,–,inactive,–,inactive,inactive,–,–,inactive
ClC1=C(Cl)C2(Cl)C3C(Cl)C=CC3C1(Cl)C2(Cl)Cl (stereo not given),inactive,inactive,inactive,–,–,61.1 µM (active),–,–,–,38.9 µM (active)
CC(C)Oc1cccc(NC(=O)c2ccccc2C(F)(F)F)c1,9.97 µM (active),inactive,inactive,–,–,inactive,–,–,inactive,–
CC(Cc1ccc(C(C)(C)C)cc1)CN1C[C@@H](C)O[C@@H](C)C1 (stereo not given in full),inactive,inactive,inactive,–,49 µM (active),–,–,inactive,inactive,–
C=CC(=O)OCCCCOC(=O)C=C,inactive,inactive,9.77 µM (active),–,–,–,27.3 µM (active),5.49 µM (active),–,49 µM (active)
CCOC(=O)OC1=C(c2cc(C)ccc2C)C(=O)NC12CCC(OC)CC2 (stereo not given),inactive,inactive,inactive,–,–,inactive,inactive,inactive,inactive,inactive
CC1(C)CC/C(=C/c2ccc(Cl)cc2)C1(O)Cn1cncn1 (stereo not given),8.6 µM (active),inactive,–,–,inactive,–,–,–,–,–
ClC(Cl)=C(c1ccc(Cl)cc1)c1ccc(Cl)cc1,inactive,inactive,inactive,–,–,–,–,–,–,24.5 µM (active)
ClC1=C(Cl)[C@]2(Cl)[C@@H]3[C@@H]4C[C@@H]([C@H]5O[C@@H]45)[C@@H]3[C@@]1(Cl)C2(Cl)Cl,inactive,inactive,inactive,–,–,54.5 µM (active),–,–,–,49 µM (active)
COc1cc(N)c(Cl)cc1C(=O)NC1CN2CCC1CC2 (stereo not given),inactive,inactive,inactive,–,–,inactive,inactive,–,inactive,inactive
CCOC(=O)CC(=O)CCl,inactive,inactive,21.9 µM (active),–,–,inactive,–,–,–,inactive
